A number with no mark means an inactive call. Inconclusive results are not listed. Where a call stands in place of a potency, no number is given. Calls of active or inactive are those of the source. Unless noted, the call rests on the fitted dose curve; in most records, active means well fitted curve in the direction sought with a large enough effect; inconclusive means small, poorly fitted or top-dose-only effect, or another doubt; inactive means no such curve, though single readings can be large; an effect the other way counts as inactive or inconclusive.
Tests used:
[1] = AP1 Signaling Pathway (AID 357; active means well fitted curve in either direction with a large enough effect, not every such curve was filed as active;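 further: ME-180 reporter cells stimulated with EGF at its EC50 level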); details: ME-180 AP-1-bla reporter, EGF-induced, beta-lactamase ratio, 5 h; at 7.69 µM (top of the series) unless noted
Summary of the method: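 Beta-lactamase reporter under AP-1 response element, ME-180 background. Stimulus: EC50 EGF. Compound exposure 5 h, 37 °C. Detection: CCF4, 2.5 h RT, 460/530 nm. Values: AC50 from titration.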

[2] = biological target: Cytochrome P450 1A2 (Homo sapiens) (UniProt P05177); test: p450-cyp1a2 (AID 410; calls by dose curve; further: potency means the concentration at half of the fitted maximal effect)
Chain of Cytochrome P450 1A2 (Homo sapiens) (P05177 whole entry, looked up): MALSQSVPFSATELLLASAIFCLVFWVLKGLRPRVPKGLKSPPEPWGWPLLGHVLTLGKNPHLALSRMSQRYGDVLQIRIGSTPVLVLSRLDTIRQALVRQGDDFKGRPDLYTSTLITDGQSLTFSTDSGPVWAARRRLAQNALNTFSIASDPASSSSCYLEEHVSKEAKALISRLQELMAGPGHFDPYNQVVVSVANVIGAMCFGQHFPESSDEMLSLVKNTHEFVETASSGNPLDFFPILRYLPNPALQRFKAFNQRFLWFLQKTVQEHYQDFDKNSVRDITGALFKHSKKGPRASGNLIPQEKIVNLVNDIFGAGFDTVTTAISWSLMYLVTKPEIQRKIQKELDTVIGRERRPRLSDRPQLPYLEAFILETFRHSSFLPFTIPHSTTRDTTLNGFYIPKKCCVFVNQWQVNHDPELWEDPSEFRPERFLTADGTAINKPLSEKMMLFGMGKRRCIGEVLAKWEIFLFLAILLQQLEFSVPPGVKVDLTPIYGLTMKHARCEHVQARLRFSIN
Summary of the method: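 Inhibition was calculated relative to 57 uM furafylline (full inhibition). The reaction used human CYP1A2 at 20nM with Luciferin-ME at its Km, 100uM, driven by an NADPH-regenerating system for 60 min at room temperature.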

[3] = NFAT Signaling Pathway (AID 444; active means well fitted curve in either direction with a large enough effect, not every such curve was filed as active;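 further: carbachol stimulus at about its EC50 of 1 µM final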); details: Jurkat NFAT-bla M1, carbachol, beta-lactamase ratio, 5 h; at 7.69 µM (top of the series) unless noted
Summary of the method: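 Read-out: CCF4 FRET ratio (460 nm/530 nm) after 1 h RT dye loading, used for %activity and AC50 from titration series. Cells: Jurkat NFAT-β-lactamase/M1 line, treated with compound plus 1 uM carbachol for 5 h, 37 °C.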

[4] = Stat Signaling Pathway (AID 446; active means well fitted curve in either direction with a large enough effect, not every such curve was filed as active;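 further: ME-180 cervical cancer cells given 40 pM IL-6 alongside compound; SIE-controlled beta-lactamase reporter measured as 460/530 nm FRET emission ratio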); details: ME-180 SIE beta-lactamase reporter, IL-6 stimulated, 5 h; at 7.69 µM (top of the series) unless noted
Summary of the method: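 Screening format detects activators and inhibitors alike: ME-180 SIE-bla cells stimulated at 40 pM IL-6 for 5 hrs with compound, then dual-emission beta-lactamase read at 405 nm excitation.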

[5] = biological target: Glucocorticoid receptor (Homo sapiens) (UniProt P04150); test: GR-GFP Redistribution (AID 450;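 active means compounds whose dose series gives a full or clear partial fitted curve of increased nuclear translocation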; further: potency means the concentration at half of the fitted maximal effect); details: U2OS GR-GFP nuclear translocation, laser cytometry, 2 h
Chain of Glucocorticoid receptor (Homo sapiens) (P04150 whole entry, looked up, the tested form may be a part): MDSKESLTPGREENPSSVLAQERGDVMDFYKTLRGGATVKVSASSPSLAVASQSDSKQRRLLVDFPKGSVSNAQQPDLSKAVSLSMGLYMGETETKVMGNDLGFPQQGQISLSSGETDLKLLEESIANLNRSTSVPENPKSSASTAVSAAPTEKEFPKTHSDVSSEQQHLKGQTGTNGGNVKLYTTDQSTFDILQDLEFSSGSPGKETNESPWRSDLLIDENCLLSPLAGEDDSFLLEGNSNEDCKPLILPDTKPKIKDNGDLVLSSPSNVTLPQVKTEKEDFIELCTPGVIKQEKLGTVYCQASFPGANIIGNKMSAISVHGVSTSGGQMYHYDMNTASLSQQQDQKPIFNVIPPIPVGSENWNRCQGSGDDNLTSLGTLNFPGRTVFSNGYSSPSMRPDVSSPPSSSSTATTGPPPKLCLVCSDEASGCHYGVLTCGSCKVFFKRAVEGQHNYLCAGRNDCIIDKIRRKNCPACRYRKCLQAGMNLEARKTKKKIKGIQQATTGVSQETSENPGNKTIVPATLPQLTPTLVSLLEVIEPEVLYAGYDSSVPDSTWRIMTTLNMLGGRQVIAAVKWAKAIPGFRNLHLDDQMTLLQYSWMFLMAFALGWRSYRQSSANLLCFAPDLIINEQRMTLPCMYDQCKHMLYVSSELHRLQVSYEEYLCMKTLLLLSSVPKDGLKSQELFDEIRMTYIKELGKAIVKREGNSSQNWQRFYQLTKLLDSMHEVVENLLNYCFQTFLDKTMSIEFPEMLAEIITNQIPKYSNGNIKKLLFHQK

[6] = biological target: Glucocorticoid receptor (Homo sapiens) (UniProt P04150); test: GR-EFC Redistribution (AID 451; calls by dose curve; further: potency means the concentration at half of the fitted maximal effect); details: CHO-K1 GR-EFC translocation, beta-gal luminescence, 2 h
Summary of the method: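 Translocation of GR-ED fusion to nuclear EA restores b-gal, read by luminescence after 1 h room-temperature detection. Engineered CHO-K1 biosensor cells, 1,000/well, exposed 2 h at 37 C to titrations up to 46 uM final.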

[7] = biological target: Mitogen-activated protein kinase 10 (Mus musculus) (UniProt Q61831); test: JNK3 AlphaScreen Assay (AID 530; active means well fitted curve in either direction with a large enough effect, not every such curve was filed as active;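 further: kinase came from lysate of stimulated human HepG2 cells; signal reports phosphorylation of biotinylated GST-cJun 1-79 at Ser73 with 10 µM ATP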)
Summary of the method: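 Room-temperature AlphaScreen kinase assay; pre-activated HepG2 lysate as JNK3 source, biotin-GST-cJun(1-79) substrate, 10 uM ATP, compound 15 min preincubation.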

[8] = biological target: 3',5'-cyclic-AMP phosphodiesterase 4B (Homo sapiens) (UniProt Q07343); test: qHTS Assay for Inhibitors of PDE-IV (AID 607; active means well fitted activation curve with a large enough effect in the main read-out, with a control signal flat, not every such curve was filed as active)
Chain of 3',5'-cyclic-AMP phosphodiesterase 4B (Homo sapiens) (Q07343 whole entry, looked up): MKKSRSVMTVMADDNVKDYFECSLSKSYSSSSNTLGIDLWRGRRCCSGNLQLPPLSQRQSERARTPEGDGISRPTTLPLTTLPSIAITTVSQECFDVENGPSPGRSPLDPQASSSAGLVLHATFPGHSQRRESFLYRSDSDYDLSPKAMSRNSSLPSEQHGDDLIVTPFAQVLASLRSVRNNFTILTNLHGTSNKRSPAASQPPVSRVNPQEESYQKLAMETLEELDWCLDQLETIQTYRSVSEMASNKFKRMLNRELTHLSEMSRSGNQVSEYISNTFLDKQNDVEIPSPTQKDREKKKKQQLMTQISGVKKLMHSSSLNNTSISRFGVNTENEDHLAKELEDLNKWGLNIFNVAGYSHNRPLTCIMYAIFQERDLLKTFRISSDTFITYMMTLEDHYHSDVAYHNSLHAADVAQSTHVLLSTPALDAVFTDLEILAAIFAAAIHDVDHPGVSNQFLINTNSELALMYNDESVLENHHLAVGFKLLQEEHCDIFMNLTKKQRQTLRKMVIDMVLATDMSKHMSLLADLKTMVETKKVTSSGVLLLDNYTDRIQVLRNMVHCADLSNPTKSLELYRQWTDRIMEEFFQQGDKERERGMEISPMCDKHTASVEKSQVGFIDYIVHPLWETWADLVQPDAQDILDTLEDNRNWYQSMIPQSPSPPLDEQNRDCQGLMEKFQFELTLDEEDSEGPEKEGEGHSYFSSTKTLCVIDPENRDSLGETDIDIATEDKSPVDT
Summary of the method: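 The readout is membrane depolarisation from a cAMP-sensing CNG channel, detected with a potential dye at ex 535/em 590. Cells were HEK293-derived (endogenous PDE-IV) at 1000 cells/well, titrated up to 22.9 uM final.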

[9] = biological target: Guanine nucleotide-binding protein G(i) subunit alpha-1 (Homo sapiens) (UniProt P63096); test: qHTS Assay for Inhibitors of RGS12 GoLoco Motif Activity (Green Fluorophore) (AID 879);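 further: negative values mean loss of peptide binding seen as reduced polarization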
Chain of Guanine nucleotide-binding protein G(i) subunit alpha-1 (Homo sapiens) (P63096 whole entry, looked up): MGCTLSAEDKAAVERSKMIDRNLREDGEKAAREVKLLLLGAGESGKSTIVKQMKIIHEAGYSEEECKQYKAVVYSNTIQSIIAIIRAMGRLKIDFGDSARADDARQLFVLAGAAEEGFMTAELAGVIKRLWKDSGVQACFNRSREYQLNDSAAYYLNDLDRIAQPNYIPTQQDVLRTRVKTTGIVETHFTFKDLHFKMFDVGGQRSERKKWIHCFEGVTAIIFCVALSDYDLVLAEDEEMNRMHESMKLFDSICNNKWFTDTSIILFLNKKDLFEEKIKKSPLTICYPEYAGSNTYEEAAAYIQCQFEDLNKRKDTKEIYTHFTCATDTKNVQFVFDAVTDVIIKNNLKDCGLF
Summary of the method: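 Fluorescence polarization assay: 50 nM Gαi1 with 10 nM FITC-labeled RGS12 GoLoco peptide in 10 mM Tris pH 7.5, 150 mM NaCl, 0.1 mM GDP, 0.05% NP40, 10 min at room temperature with compound.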

[10] = biological target: Cytochrome P450 3A4 (Homo sapiens) (UniProt P08684); test: qHTS Assay for Activators of Cytochrome P450 3A4 (AID 885); further: nearly all actives have a fitted effect of over 65% in size
Chain of Cytochrome P450 3A4 (Homo sapiens) (P08684 whole entry, looked up): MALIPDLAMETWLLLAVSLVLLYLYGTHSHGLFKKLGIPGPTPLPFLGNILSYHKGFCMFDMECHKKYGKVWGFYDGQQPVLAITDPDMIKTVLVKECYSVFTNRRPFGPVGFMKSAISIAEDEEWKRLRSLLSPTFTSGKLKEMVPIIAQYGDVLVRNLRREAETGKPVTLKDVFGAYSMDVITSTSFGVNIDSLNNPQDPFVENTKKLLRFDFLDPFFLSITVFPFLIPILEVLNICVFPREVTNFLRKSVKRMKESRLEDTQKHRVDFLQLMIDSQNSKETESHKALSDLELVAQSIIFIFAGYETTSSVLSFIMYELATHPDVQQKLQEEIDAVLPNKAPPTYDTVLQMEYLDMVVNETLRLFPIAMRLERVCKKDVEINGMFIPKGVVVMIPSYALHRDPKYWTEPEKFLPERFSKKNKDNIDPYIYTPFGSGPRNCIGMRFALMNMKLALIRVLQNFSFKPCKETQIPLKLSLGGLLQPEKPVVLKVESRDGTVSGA
Summary of the method: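 Steps: enzyme/substrate mix dispensed; compound added, 10 min RT; NADPH regeneration solution added, 60 min RT; luciferin detection buffer stops reaction; 20 min later luminescence measured.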

[11] = qHTS Assay for Identification of Small Molecule Agonists for Thrombopoietin (TPO) Signaling Pathway (AID 917)
Summary of the method: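 We measured Glycoprotein IIb promoter–luciferase output in IL-3-starved Ba/F3 murine cells expressing the human TPO receptor after 24 hrs at 37 C with compounds and 26 pM TPO.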

[12] = biological target: Muscarinic acetylcholine receptor M1 (Rattus norvegicus) (UniProt P08482); test: qHTS Assay for Antagonists of Acetylcholine Muscarinic M1 Receptor: Kinetic Measurement of Intracellular Calcium Response (AID 943);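 further: Fluo-4 calcium signal as peak divided by basal fluorescence over 4 min; nearly all actives have a fitted effect of over 75% in size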
Chain of Muscarinic acetylcholine receptor M1 (Rattus norvegicus) (P08482 whole entry, looked up): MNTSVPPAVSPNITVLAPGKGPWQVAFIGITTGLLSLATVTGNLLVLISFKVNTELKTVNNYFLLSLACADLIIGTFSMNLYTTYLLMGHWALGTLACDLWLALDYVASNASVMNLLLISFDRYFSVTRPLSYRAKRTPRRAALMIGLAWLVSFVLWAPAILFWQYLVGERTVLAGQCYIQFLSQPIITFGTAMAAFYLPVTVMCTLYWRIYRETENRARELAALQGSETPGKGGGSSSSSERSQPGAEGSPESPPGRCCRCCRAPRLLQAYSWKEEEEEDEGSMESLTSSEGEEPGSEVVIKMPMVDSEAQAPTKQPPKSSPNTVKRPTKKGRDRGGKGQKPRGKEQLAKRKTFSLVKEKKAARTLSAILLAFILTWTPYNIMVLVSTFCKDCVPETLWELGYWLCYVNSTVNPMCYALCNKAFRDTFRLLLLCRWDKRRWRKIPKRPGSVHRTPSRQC
Summary of the method: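 Intracellular calcium flux, recorded with Fluo-4 in a kinetic plate reader, served as signal; the response to carbachol at EC80 (100 nM final) was taken as maximal over minimal fluorescence after a 10 min compound pre-incubation in rat M1-CHO cells.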

[13] = biological target: Muscarinic acetylcholine receptor M1 (Rattus norvegicus) (UniProt P08482); test: qHTS Assay for Antagonists of Acetylcholine Muscarinic M1 Receptor: Measurement of IP-One Response (AID 944); further: nearly all actives have a fitted effect of over 75% in size
Summary of the method: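 Steps: plate transfected CHO-M1 cells overnight; add test compound, 10 min; add carbachol (200 nM, EC80) in stimulation buffer with LiCl; incubate 30 min; add labelled IP1 tracer and anti-IP1 antibody in lysis buffer; read HTRF after 10 min.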

[14] = biological target: Pyruvate kinase PKM (Homo sapiens) (UniProt P14618); test: qHTS Assay for Activators of Human Muscle Pyruvate Kinase (AID 954; active means well fitted curve in the direction sought with a large enough effect, not every such curve was filed as active)
Chain of Pyruvate kinase PKM (Homo sapiens) (P14618 whole entry, looked up): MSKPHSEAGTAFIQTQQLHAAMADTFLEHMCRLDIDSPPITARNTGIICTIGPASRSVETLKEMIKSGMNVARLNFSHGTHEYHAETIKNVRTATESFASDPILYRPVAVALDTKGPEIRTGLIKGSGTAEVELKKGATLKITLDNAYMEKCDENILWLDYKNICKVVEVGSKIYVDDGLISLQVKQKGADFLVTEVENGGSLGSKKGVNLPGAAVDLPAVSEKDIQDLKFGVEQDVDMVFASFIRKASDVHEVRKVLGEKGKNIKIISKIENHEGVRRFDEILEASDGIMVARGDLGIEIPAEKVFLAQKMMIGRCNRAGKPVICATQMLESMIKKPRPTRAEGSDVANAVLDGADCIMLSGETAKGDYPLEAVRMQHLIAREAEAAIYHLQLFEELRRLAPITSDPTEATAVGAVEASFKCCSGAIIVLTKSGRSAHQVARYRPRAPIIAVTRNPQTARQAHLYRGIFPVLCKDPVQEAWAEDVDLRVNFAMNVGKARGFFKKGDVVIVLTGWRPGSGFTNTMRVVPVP
Summary of the method: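 Reaction: 0.1 nM purified PKM2 with 0.5 mM phosphoenolpyruvate and 0.1 mM ADP, room temperature, 1 h. Readout: luciferase-based ATP luminescence after stop reagent. Activators judged against a 0.3 nM enzyme column.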

[15] = biological target: Alpha-galactosidase A (Homo sapiens) (UniProt P06280); test: Counterscreen for Glucocerebrosidase Inhibitors: qHTS Assay for Human alpha-Galactosidase at pH 4.5 (AID 992)
Chain of Alpha-galactosidase A (Homo sapiens) (P06280 whole entry, looked up): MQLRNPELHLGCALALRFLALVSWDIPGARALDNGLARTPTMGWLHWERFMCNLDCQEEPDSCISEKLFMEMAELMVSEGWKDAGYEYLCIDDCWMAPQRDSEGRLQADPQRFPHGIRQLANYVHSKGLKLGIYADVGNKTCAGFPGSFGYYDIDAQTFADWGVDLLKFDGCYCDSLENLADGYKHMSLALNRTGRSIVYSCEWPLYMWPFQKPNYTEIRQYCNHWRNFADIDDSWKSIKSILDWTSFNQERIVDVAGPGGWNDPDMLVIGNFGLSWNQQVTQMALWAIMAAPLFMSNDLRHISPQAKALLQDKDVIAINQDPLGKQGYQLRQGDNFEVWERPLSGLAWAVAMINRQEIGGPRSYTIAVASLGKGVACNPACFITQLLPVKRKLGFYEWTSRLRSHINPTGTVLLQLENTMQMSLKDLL
Summary of the method: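 Concentration-response curves (0.7 nM to 77 uM final) were modeled with the Hill equation to give AC50. Reactions: 2 nM enzyme, 80 uM fluorogenic alpha-galactoside, pH 4.5 citric acid buffer, 20 min, room temperature.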

[16] = biological target: alpha-glucosidase (Oryza sativa, rice) (UniProt Q653V4); test: Counterscreen for Glucocerebrosidase Inhibitors: qHTS Assay for Rice alpha-Glucosidase at pH 5.0 (AID 997)
Summary of the method: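 Rice alpha-glucosidase (4 nM final) with 400 uM 4-methylumbelliferyl-alpha-D-glucopyranoside in citrate buffer pH 5.0, 20 min at room temperature, stopped at pH 10; fluorescence 365/440 nm, compounds 0.7 nM–77 uM, AC50 from Hill fits.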

[17] = biological target: Pyruvate kinase (Leishmania mexicana) (UniProt Q27686); test: qHTS Validation Assay for Inhibitors of Leishmania Mexicana Pyruvate Kinase (AID 945)
Chain of Pyruvate kinase (Leishmania mexicana) (Q27686 2-499 E452W): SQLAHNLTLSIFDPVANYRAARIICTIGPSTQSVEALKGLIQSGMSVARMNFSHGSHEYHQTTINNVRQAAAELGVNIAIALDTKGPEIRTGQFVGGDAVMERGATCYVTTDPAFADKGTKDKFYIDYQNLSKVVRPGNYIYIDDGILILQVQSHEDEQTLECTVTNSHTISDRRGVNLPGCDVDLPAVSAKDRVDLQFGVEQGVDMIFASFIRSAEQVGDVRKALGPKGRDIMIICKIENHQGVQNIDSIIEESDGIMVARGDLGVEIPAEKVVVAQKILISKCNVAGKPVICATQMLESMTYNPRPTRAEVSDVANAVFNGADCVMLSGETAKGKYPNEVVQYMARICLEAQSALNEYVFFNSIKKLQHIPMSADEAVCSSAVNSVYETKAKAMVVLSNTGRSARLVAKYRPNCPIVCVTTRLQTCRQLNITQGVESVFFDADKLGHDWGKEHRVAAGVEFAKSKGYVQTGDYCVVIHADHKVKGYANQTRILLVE
Summary of the method: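 Substrate mix (0.5 mM PEP, 0.1 mM ADP, 7 mM MgCl2, 50 mM KCl, pH 7.2 imidazole) received compound by pin tool, then 0.2 nM LmPYK E451W. After 1 h at room temperature, PKLight was added and luminescence measured.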

[18] = qHTS Assay for Identification of Small Molecule Antagonists for NFkB Signaling Pathway (AID 895; active means well fitted inhibition curve with a large enough effect in the signal ratio, with a control signal flat, not every such curve was filed as active; the % refers to the signal ratio; further: potency means the concentration at half of the fitted maximal effect)
Summary of the method: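 Beta-lactamase reporter read-out (460 and 530 nm emission ratio, 405 nm excitation, 2 hrs substrate loading RT) after 5 hr stimulation with 10 pM TNF alpha in compound-treated NFkB-bla ME-180 cells in low-serum medium.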

[19] = biological target: Cytochrome P450 2C19 (Homo sapiens) (UniProt P33261); test: qHTS Assay for Inhibitors and Substrates of Cytochrome P450 2C19 (AID 899); further: nearly all actives have a fitted effect of over 60% in size
Summary of the method: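 5nM enzyme + 10uM Luciferin-H EGE (=KM), 50mM KPO4; cpd pin-transferred, 10 min 37C; NADPH regen, 60 min 37C; stopped w/ luciferin detection reagent, 20 min; luminescence. Normalized to 57uM ketoconazole (AC100).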

## N.N.N.N.N.N.N.N.N.N.N.N.N.N.O.O.[Ru].[Ru].[Ru]
[1]
  activity change, negative = inhibition: 17.6% [at 38 µM]
[2]
  Potency: inactive
[3]
  activity change, negative = inhibition: -5.33% [at 38 µM]
[4]
  activity, negative = inhibition: -27% [at 38 µM]
[5]
  Potency: > 46 µM
[6]
  Potency: > 46 µM
[7]
  Potency: inactive
[8]
  Potency: inactive
[9]
  outcome: inactive
[10]
  Potency: inactive
[11]
  outcome: inactive
[12]
  Potency: inactive
[13]
  Potency: inactive
[14]
  outcome: inactive
[15]
  outcome: inactive
[16]
  Potency: inactive

## COc1ccc2c(c1)CCC1C2CC[C@]2(C)[C@H](NCCCCCCN3C(=O)C=CC3=O)CC[C@@H]12 (stereo partly specified)
[1]
  activity change, negative = inhibition: -7.36% [at 38 µM]
[2]
  Potency: inactive
[3]
  activity change, negative = inhibition: 12.6% [at 38 µM]
[4]
  activity, negative = inhibition: 1% [at 38 µM]
[5]
  Potency: > 46 µM
[6]
  Potency: > 46 µM
[7]
  Potency: inactive
[8]
  Potency: inactive
[9]
  outcome: inactive
[14]
  outcome: inactive
[15]
  outcome: inactive
[16]
  Potency: inactive

## Nc1ccc(CCNc2ncnc3c2ncn3[C@@H]2O[C@@H](CO)[C@H](O)[C@@H]2O)cc1
[1]
  activity change, negative = inhibition: -2.21% [at 38 µM]
[2]
  Potency: inactive
[3]
  activity change, negative = inhibition: 3.61% [at 38 µM]
[4]
  activity, negative = inhibition: 17.4% [at 38 µM]
[5]
  Potency: > 46 µM
[6]
  Potency: > 46 µM
[7]
  Potency: inactive
[8]
  Potency: inactive
[9]
  outcome: inactive
[10]
  Potency: inactive
[11]
  outcome: inactive
[12]
  Potency: inactive
[17]
  outcome: inactive
[14]
  outcome: inactive
[15]
  outcome: inactive

## CNC(=O)[C@@H]1O[C@@H](n2cnc3c(NCc4ccc(N)cc4)ncnc32)[C@@H](O)[C@H]1O
[1]
  activity change, negative = inhibition: -7.83% [at 38 µM]
[2]
  Potency: inactive
[3]
  activity change, negative = inhibition: 4.77% [at 38 µM]
[4]
  activity, negative = inhibition: -2.42% [at 38 µM]
[5]
  Potency: > 46 µM
[6]
  Potency: > 46 µM
[7]
  Potency: inactive
[8]
  Potency: inactive
[9]
  outcome: inactive
[10]
  Potency: inactive
[18]
  Potency: 12.6 µM (active)
[11]
  outcome: inactive
[12]
  Potency: inactive
[13]
  Potency: inactive
[17]
  outcome: inactive
[14]
  outcome: inactive
[15]
  outcome: inactive

## NC(=S)NCCC[C@@H](N)C(=O)O
[1]
  activity change, negative = inhibition: 4.46% [at 38 µM]
[2]
  Potency: inactive
[3]
  activity change, negative = inhibition: 4.17% [at 38 µM]
[4]
  activity, negative = inhibition: -8.44% [at 38 µM]
[5]
  Potency: > 46 µM
[6]
  Potency: > 46 µM
[7]
  Potency: inactive
[8]
  Potency: inactive
[9]
  outcome: inactive
[10]
  Potency: inactive
[18]
  Potency: inactive
[11]
  outcome: inactive
[13]
  Potency: inactive
[14]
  outcome: inactive
[15]
  outcome: inactive

## Cc1ccccc1/C=C\C1=NCCN1
[1]
  activity change, negative = inhibition: -3.38% [at 38 µM]
[2]
  Potency: 6.31 µM (active)
[3]
  activity change, negative = inhibition: -1.9% [at 38 µM]
[4]
  activity, negative = inhibition: 5.08% [at 38 µM]
[5]
  Potency: > 46 µM
[6]
  Potency: > 46 µM
[7]
  Potency: inactive
[8]
  Potency: inactive
[9]
  outcome: inactive
[13]
  Potency: inactive
[14]
  outcome: inactive
[15]
  outcome: inactive

## NC(N)=N[C@H](CCC(=O)O)C(=O)O
[1]
  activity change, negative = inhibition: -11% [at 38 µM]
[2]
  Potency: inactive
[3]
  activity change, negative = inhibition: -4.2% [at 38 µM]
[4]
  activity, negative = inhibition: 0.861% [at 38 µM]
[5]
  Potency: > 46 µM
[6]
  Potency: > 46 µM
[7]
  Potency: inactive
[8]
  Potency: inactive
[9]
  outcome: inactive
[10]
  Potency: inactive
[11]
  outcome: inactive
[12]
  Potency: inactive
[13]
  Potency: inactive
[14]
  outcome: inactive
[15]
  outcome: inactive
[16]
  Potency: inactive

## O=[N+]([O-])c1ccc(Nc2nc3ccccc3s2)cc1
[1]
  activity change, negative = inhibition: 18.2%
[2]
  Potency: inactive
[3]
  activity change, negative = inhibition: -2.36%
[4]
  activity, negative = inhibition: 0.26%
[5]
  Potency: > 46 µM
[6]
  Potency: > 9.22 µM
[7]
  Potency: inactive
[8]
  Potency: inactive
[10]
  Potency: inactive

## CSC(N)=NCCC[C@@H](N)C(=O)O
[1]
  activity change, negative = inhibition: 19.2% [at 38 µM]
[2]
  Potency: inactive
[3]
  activity change, negative = inhibition: 6.92% [at 38 µM]
[4]
  activity, negative = inhibition: 10.5% [at 38 µM]
[5]
  Potency: > 46 µM
[6]
  Potency: > 46 µM
[7]
  Potency: inactive
[8]
  Potency: inactive
[9]
  outcome: inactive
[19]
  Potency: inactive
[13]
  Potency: inactive
[14]
  outcome: inactive
[15]
  outcome: inactive

## CNc1ncnc2c1ncn2[C@@H]1O[C@@H](CO)[C@H](O)[C@@H]1O
[1]
  activity change, negative = inhibition: -19.9% [at 38 µM]
[2]
  Potency: inactive
[3]
  activity change, negative = inhibition: 0.83% [at 38 µM]
[4]
  activity, negative = inhibition: -6.86% [at 38 µM]
[5]
  Potency: > 46 µM
[6]
  Potency: > 46 µM
[7]
  Potency: inactive
[8]
  Potency: inactive
[9]
  outcome: inactive
[14]
  outcome: inactive
[15]
  outcome: inactive

## CN1CC[C@@]2(CCN3CCc4c(oc5ccccc45)[C@@H]3C2)N(C)C1=O
[1]
  activity change, negative = inhibition: 18% [at 38 µM]
[2]
  Potency: inactive
[3]
  activity change, negative = inhibition: -21.7% [at 38 µM]
[4]
  activity, negative = inhibition: -5.91% [at 38 µM]
[5]
  Potency: > 46 µM
[6]
  Potency: > 46 µM
[7]
  Potency: inactive
[8]
  Potency: inactive
[9]
  outcome: inactive
[10]
  Potency: inactive
[18]
  Potency: inactive
[12]
  Potency: inactive
[14]
  outcome: inactive
[15]
  outcome: inactive
[16]
  Potency: inactive

— PubChem BioAssay (NCATS)
